The results in this text go back to PubChem BioAssay (NCATS).

SMILES strings stand for the structures. Inconclusive results are not listed. Unmarked numbers belong to inactive results. The source made the active and inactive calls. Calls come from the whole dose curve; as a rule, active = well fitted curve in the direction sought with a large enough effect; inconclusive = small, poorly fitted or top-dose-only effect, or another doubt; inactive = no such curve, though single readings can be large; an effect the other way counts as inactive or inconclusive. Where a SMILES comes first, the peptide text is derived from it. Bridges are numbered along the chain shown (N, C = ends). [ ]: non-standard residue; d: D form. hArg = N=C(N)NCCCC[C@H](N)C(=O)O; Mpa = O=C(O)CCS

Experiment [1] can be described thus: qHTS of pediatric cancer cell lines to identify multiple opportunities for drug repurposing: Primary screen for Rh41 cells (AID 1347108).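 Note: series mostly up to about 46 µM; luminescence drop marks cytotoxic hits; nearly all actives have a fitted effect of over 70% in size.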 An outline of the steps: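 500-1,000 cells/well; 5 h pre-incubation 37 °C/5% CO2; compound pinned; 48 h; CellTiter-Glo, 15 min RT; luminescence. MIPE 11-pt from 0.78 nM, NPC 8-pt from 0.59 nM final. Bortezomib 2.3 µM final as positive control.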
On the technique in general: Quantitative high-throughput screening tests each substance at several concentrations.

Experiment [2] in a line: qHTS of pediatric cancer cell lines to identify multiple opportunities for drug repurposing: Confirmatory screen for NB1643 cells (AID 1347109).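 For activity change, negative = cytotoxic: plate controls were DMSO for no effect and bortezomib for full effect.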 Note: nearly all actives have a fitted effect of over 45% in size. Note: potency is the fitted concentration of half-maximal effect. Summed up:
(§1)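 Cells (500-1,000/well) rested 5 h, then received compounds for 48 h; metabolically active cells were measured by CellTiter-Glo luminescence. Final concentrations spanned up to 46 µM (MIPE, 11-point) or 0.59 nM-46 µM (NPC, 8-point) in primary screens, 11-point in follow-ups.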

Experiment [3] is described as follows: qHTS of pediatric cancer cell lines to identify multiple opportunities for drug repurposing: Confirmatory screen for A673 cells (AID 1347110).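 Note: cells exposed to compound for 48 h before the viability read; nearly all actives have a fitted effect of over 65% in size.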 Note: potency is the fitted concentration of half-maximal effect. Summed up: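 Forty-eight-hour viability assay. Follow-up compounds ran at 11-point dilutions; positive control bortezomib at 2.3 uM final, neutral control DMSO.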
Experiment [4] is described as follows: qHTS of pediatric cancer cell lines to identify multiple opportunities for drug repurposing: Confirmatory screen for BT-12 cells (AID 1347112). Note: % is set by controls: 0 for no effect and ±100 for the full control effect; nearly all actives have a fitted effect of over 55% in size. Summed up:
as §1

Experiment [5] can be described thus: qHTS of pediatric cancer cell lines to identify multiple opportunities for drug repurposing: Confirmatory screen for DAOY cells (AID 1347114). Note: % is set by controls: 0 for no effect and ±100 for the full control effect; nearly all actives have a fitted effect of over 65% in size. Summed up: (§2)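 Viability measured as metabolically active cells via CellTiter-Glo luminescence following 48 hours of compound exposure, 11-point dilutions in confirmatory testing. 500-1,000 cells/well plated 5 hours before dosing; controls were DMSO and 2.3 µM bortezomib.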

Experiment [6] is described as follows: qHTS of pediatric cancer cell lines to identify multiple opportunities for drug repurposing: Confirmatory screen for NB-EBc1 cells (AID 1347115).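 Note: cells exposed to compound for 48 h before the viability read; % is set by controls: 0 for no effect and ±100 for the full control effect; nearly all actives have a fitted effect of over 45% in size.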 An outline of the steps:
as §1

Experiment [7] is described as follows: qHTS of pediatric cancer cell lines to identify multiple opportunities for drug repurposing: Confirmatory screen for BT-37 cells (AID 1347117).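 For activity change, negative = cytotoxic: plate controls were DMSO for no effect and bortezomib for full effect.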 Note: nearly all actives have a fitted effect of over 55% in size. Note: potency is the fitted concentration of half-maximal effect. Summed up:
as §1

The nature of experiment [8]: qHTS of pediatric cancer cell lines to identify multiple opportunities for drug repurposing: Confirmatory screen for MG 63 (6-TG R) cells (AID 1347119).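 Note: plate controls were DMSO neutral control for no effect and bortezomib for full effect; nearly all actives have a fitted effect of over 55% in size.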 An outline of the steps:
as §1

A short description of experiment [9]: qHTS of pediatric cancer cell lines to identify multiple opportunities for drug repurposing: Confirmatory screen for control Hh wild type fibroblast cells (AID 1347121).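 Note: plate controls were DMSO for no effect and bortezomib for full effect; nearly all actives have a fitted effect of over 70% in size.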 An outline of the steps: as §1
The nature of experiment [10]: qHTS of pediatric cancer cell lines to identify multiple opportunities for drug repurposing: Confirmatory screen for U-2 OS cells (AID 1347122).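 Note: plate controls were DMSO for no effect and bortezomib for full effect; nearly all actives have a fitted effect of over 65% in size.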 Summed up: as §1
Experiment [11] is described as follows: qHTS of pediatric cancer cell lines to identify multiple opportunities for drug repurposing: Confirmatory screen for Rh41 cells (AID 1347123).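 For activity change, negative = cytotoxic: plate controls were DMSO for no effect and bortezomib for full effect.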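 Note: 48 h compound exposure; nearly all actives have a fitted effect of over 60% in size.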 Note: potency is the fitted concentration of half-maximal effect. An outline of the steps: as §1
Experiment [12] is described as follows: qHTS of pediatric cancer cell lines to identify multiple opportunities for drug repurposing: Confirmatory screen for RD cells (AID 1347124). For activity change, negative = cytotoxic: % is set by controls: 0 for no effect and ±100 for the full control effect.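 Note: cells exposed to compound for 48 h before viability readout; nearly all actives have a fitted effect of over 65% in size.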 Note: potency is the fitted concentration of half-maximal effect. An outline of the steps: as §1
Experiment [13] is described as follows: qHTS of pediatric cancer cell lines to identify multiple opportunities for drug repurposing: Confirmatory screen for Rh18 cells (AID 1347125). For activity change, negative = cytotoxic: % is set by controls: 0 for no effect and ±100 for the full control effect. Note: nearly all actives have a fitted effect of over 55% in size. Note: potency is the fitted concentration of half-maximal effect. Summed up: as §1
A short description of experiment [14]: qHTS of pediatric cancer cell lines to identify multiple opportunities for drug repurposing: Confirmatory screen for Rh30 cells (AID 1347126). For activity change, negative = cytotoxic: % is set by controls: 0 for no effect and ±100 for the full control effect. Note: nearly all actives have a fitted effect of over 55% in size. Note: potency is the fitted concentration of half-maximal effect. Summed up:
as §1

The nature of experiment [15]: qHTS of pediatric cancer cell lines to identify multiple opportunities for drug repurposing: Confirmatory screen for OHS-50 cells (AID 1347128). For activity change, negative = cytotoxic: % is set by controls: 0 for no effect and ±100 for the full control effect. Note: potency is the fitted concentration of half-maximal effect. An outline of the steps: as §1
Experiment [16] can be described thus: qHTS of pediatric cancer cell lines to identify multiple opportunities for drug repurposing: Confirmatory screen for SK-N-MC cells (AID 1347111).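 Note: potency is the fitted concentration of half-maximal effect; cells exposed to compound for 48 h before the readout; nearly all actives have a fitted effect of over 70% in size.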 As to conditions: SK-N-MC cell viability. An outline of the steps:
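Seed 500-1,000 cells/well; rest 5 h at 37 degrees C. Pin-transfer compounds, 11-point titration. Incubate 48 h. Add CellTiter-Glo, 15 min RT, read luminescence.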

Experiment [17] in a line: qHTS of pediatric cancer cell lines to identify multiple opportunities for drug repurposing: Confirmatory screen for LAN-5 cells (AID 1347113). Note: nearly all actives have a fitted effect of over 65% in size. Note: potency is the fitted concentration of half-maximal effect. Summed up:
as §1

Experiment [18] can be described thus: qHTS of pediatric cancer cell lines to identify multiple opportunities for drug repurposing: Confirmatory screen for TC32 cells (AID 1347118). As to conditions: TC32 Ewing sarcoma cells viability qHTS. Summed up: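 Luminescent ATP read-out (CellTiter-Glo) of metabolically active TC32 cells after 48 h exposure. Concentration-response curves came from 11-point (MIPE, 0.78 nM–46 µM) or 8-point (NPC, 0.59 nM–46 µM) primary titrations; follow-up used 11 points.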

A short description of experiment [19]: qHTS of pediatric cancer cell lines to identify multiple opportunities for drug repurposing: Confirmatory screen for Saos-2 cells (AID 1347127). Note: potency is the fitted concentration of half-maximal effect; nearly all actives have a fitted effect of over 60% in size. As to conditions: Saos-2 osteosarcoma cell viability. Summed up: as §1
A short description of experiment [20]: qHTS of pediatric cancer cell lines to identify multiple opportunities for drug repurposing: Confirmatory screen for SJ-GBM2 cells (AID 1347116).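 Note: plate controls were DMSO for no effect and bortezomib for full effect; nearly all actives have a fitted effect of over 60% in size.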 An outline of the steps:
as §2

Consider `Nc1ccc(S(=O)(=O)c2ccc(N)cc2)cc1`, for which the call in experiment [1] was inactive.

For the compound `CCOC(=O)[C@H](CCc1ccccc1)N[C@@H](C)C(=O)N1CCC[C@H]1C(=O)O`, the result in experiment [1] was inactive.

Consider `CN(C(=O)c1c(O)c2ccccc2n(C)c1=O)c1ccccc1`, for which, in [1], the outcome was inactive.

As for `CC(C)NC[C@@H](O)COc1ccc(CC(N)=O)cc1`, in [1], the compound was classed as inactive.

On to `CC(=O)Nc1ccc(C(=O)O)cc1`, for which the compound was classed as inactive in experiment [1].

Consider `CCCCCCCCCCC(CO)CCCCCCCC` (stereo not given), for which the outcome in experiment [1] was inactive.

Turning to `CN1CCCN=C1COC(=O)C(O)(c1ccccc1)C1CCCCC1` (stereo not given), in [1], the call was inactive.

For the compound `C[n+]1ccccc1/C=N/O`, in experiment [1], the outcome was inactive.

As for `COc1ccc(C(=O)N2CCN(CC(=O)N3CCOCC3)CC2)cc1`, the outcome in [1] was inactive.

Turning to `C/C=C/C(=O)N(CC)c1ccccc1C`, in [1], the result was inactive.

Consider `COc1cc(C(=O)NCCCCCC(=O)O)cc(OC)c1OC`, for which the compound was called inactive in experiment [1], in [4], in experiment [5], in experiment [6], in [8] and in experiment [9]. The compound was called inactive in experiment [10]. Further, the Potency result in experiment [2], in experiment [3], in experiment [7], in experiment [11], in experiment [12] and in experiment [13] was “inactive” each time. In addition, the Potency result in experiment [14] and in experiment [15] was “inactive” throughout.

As to `CC(C)=CCC/C(C)=C/CO`, in [1], the call was inactive.

Take `Cc1cccc(C)c1NC(=O)CC12CCCN1CCC2`: the result in [1] was inactive.

For `O=C(Cn1ccnc1[N+](=O)[O-])NCc1ccccc1`, the Potency entry in experiment [2], in experiment [17], in experiment [7], in [11], in experiment [12] and in [13] was “inactive” in each case. Moreover, the results for the Potency in [3], in [16] and in [18] were 1.17 µM (active), 2.93 µM (active) and 1.85 µM (active), respectively. In addition, the result in experiment [4], in [5], in experiment [6], in experiment [9] and in experiment [10] was inactive.

For the compound `O=C(O)CCCc1ccccc1`, the outcome in [1] was inactive.

Take `CC(=O)OCC(=O)[C@@]1(O)CC[C@H]2[C@@H]3CCC4=CC(=O)C=C[C@]4(C)[C@@]3(F)[C@@H](O)C[C@@]21C`: the compound was classed as inactive in experiment [1], in experiment [5] and in [10]. Moreover, the Potency in experiment [2] was 10.4 µM (active); in [16] it was 16.5 µM (active); in experiment [17], 14.7 µM (active); in experiment [7], 16.5 µM (active); in experiment [18], 14.7 µM (active); in experiment [11], 11.7 µM (active). For the same compound, the Potency in experiment [12] is 20.8 µM (active); in [13], 18.5 µM (active); in experiment [14], 13.1 µM (active); in experiment [19] it was 11.7 µM (active); in experiment [15], 16.5 µM (active).

Take `CCOc1ccc(C(=O)OCCN(CC)CC)cc1`: the outcome in experiment [1] was inactive.

Consider `NC(=O)[C@@H]1CSSCCC(=O)N[C@@H](CCCCN=C(N)N)C(=O)NCC(=O)N[C@@H](CC(=O)O)C(=O)N[C@@H](Cc2c[nH]c3ccccc23)C(=O)N2CCC[C@H]2C(=O)N1` ([Mpa][hArg]GDWPC-NH2; disulfide 1-7), for which the outcome in [1] was inactive.

On to `CCCNC(C)(C)COC(=O)c1ccccc1`, for which the compound was called inactive in [1].

`CC(=O)[C@@]1(O)CC[C@H]2[C@@H]3C[C@H](C)C4=CC(=O)C=C[C@]4(C)[C@@]3(F)[C@@H](O)C[C@@]21C`: the call in experiment [1], in experiment [4], in experiment [5], in experiment [6], in experiment [20] and in experiment [8] was inactive. Moreover, the result in [9] and in [10] was inactive. In addition, the Potency entry in experiment [2], in experiment [3], in [17], in experiment [7], in experiment [12] and in [13] was “inactive” throughout. The Potency result in [14] and in experiment [15] was “inactive” each time. Also, the Potency in [16] is 23.3 µM (active); in experiment [18] it was 2.93 µM (active).

As to `CC(=O)Oc1cccc(C)c1`, the result in experiment [1] was inactive.

As to `Cc1cc(OI)c(C(C)C)cc1-c1cc(C(C)C)c(OI)cc1C`, the call in experiment [1] was inactive.

As to `CCCCCCCCCCOc1cc2c(=O)c(C(=O)OCC)c[nH]c2cc1OCC`, the activity change, negative = cytotoxic in experiment [1] is 18.9% [at 4.84 µM].

`O=C(O)CNC(=O)c1ccccc1I`: the compound was called inactive in experiment [1].

`C[C@@H]1O[C@@H](OC[C@H]2O[C@@H](Oc3c(-c4ccc(O)c(O)c4)oc4cc(O)cc(O)c4c3=O)[C@H](O)[C@@H](O)[C@@H]2O)[C@H](O)[C@H](O)[C@H]1O`: in experiment [1], the compound was called inactive.

`CCOc1cc(NC(C)=O)ccc1C(=O)OC`: in [1], the compound was called inactive.

On to `CN[C@@H]1[C@H](O)[C@H](NC)[C@H]2O[C@@]3(O)C(=O)C[C@@H](C)O[C@H]3O[C@@H]2[C@H]1O`, for which, in experiment [1], the result was inactive.

`COc1ccc2cc(CCC(C)=O)ccc2c1`: the result in experiment [1] was inactive.

As for `CCCCCCCCCCCCCCCCN`, the call in [1] was inactive.

`O=C(NCC(O)CO)c1c(I)c(C(=O)NCC(O)CO)c(I)c(N(CCO)C(=O)CO)c1I` (stereo not given): the result in experiment [1] was inactive.

Consider `CC(=O)Nc1cccc(O)c1`, for which the call in experiment [1] was inactive.

For `CC(C)c1cc2c(cc1S(=O)(=O)O)[C@@]1(C)CCC[C@@](C)(C(=O)O)[C@@H]1CC2`, the call in experiment [1] was inactive.

As for `O=C1c2cccc(O)c2C(=O)c2c(O)cccc21`, in [1], the outcome was inactive.

Take `CC(C)=CCC[C@@](C)(O)[C@H]1CC=C(C)CC1`: the compound was called inactive in [1].

On to `NS(=O)(=O)c1cc(C2(O)NC(=O)c3ccccc32)ccc1Cl` (stereo not given), for which the call in experiment [1] was inactive.

In the case of `C/C(=C(\CCO)SS/C(CCO)=C(\C)N(C=O)Cc1cnc(C)nc1N)N(C=O)Cc1cnc(C)nc1N`, the call in experiment [1] was inactive.

Consider `CC1(C)S[C@@H]2[C@H](NC(=O)C(C(=O)O)c3ccccc3)C(=O)N2[C@H]1C(=O)O` (stereo not given in full), for which, in experiment [1], the outcome was inactive.

Regarding `CCc1cccc(CC)c1NC(=O)CN(CC(=O)O)CC(=O)O`, the compound was called inactive in experiment [1].
